CYP2C19 inh: blocks human cytochrome P450 2C19; CYP2C19 Supersomes, luciferin-H EGE luminescence, 30 min; 96,000 compounds, 21% hits; P33261; inhibition, % at 5 µM;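 active means CYP2C19 inhibition above a set limit at 5 µM in the primary screen, cut at about 50% in these data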;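 further: plate controls were negative control wells for no effect and 2.5 mM tranylcypromine positive control for full effect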
PLK1 kinase inh: inhibitors of human PLK1 kinase | recombinant PLK1 kinase, TR-FRET peptide phosphorylation | inhibition, % at 10 µM | 97,000 compounds, 0.53% hits;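 active means inhibition of 50% or more in the single-concentration screen; inactive means inhibition below 50%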;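 further: 0% = DMSO max control and 100% = H-89 dihydrochloride min control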
Plk1 PBD FP: inhibitors of human Plk1 polo box domain binding | 97,000 compounds, 0.13% hits | Plk1 PBD phosphopeptide binding, fluorescence polarization | inhibition, %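 (tested at about 20 µM)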 | AID 693 | P53350; in the data active means inhibition above about 34%, passing the limit was not always enough
CYP2C19 act: activators of human cytochrome P450 2C19. P33261. recombinant CYP2C19, luciferin-H EGE luminescence; stronger effect = higher value; 0 = fully inhibited enzyme, 1 = untreated enzyme. activation factor at 5 µM. 96,000 tested, under 10 active. AID 1025;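 active means activation factor of at least 2 at 5 µM in the primary screen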;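 further: 0 = wells with 2.5 mM tranylcypromine and 1 = vehicle-only wells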
CYP2C9 activ: increases human cytochrome P450 2C9 activity; 96,000 compounds, 1.4% hits; activation factor at 5 µM; recombinant CYP2C9, luciferin-H conversion, luminescence; stronger effect = higher value; factor 1 = untreated enzyme, 0 = blocked; P11712;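 active means activation factor of 2 or more for CYP2C9 at a 5 µM dose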;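 further: 0 = sulfaphenazole-blocked wells and 1 = vehicle-only wells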
Target sequence (P11712 whole entry, looked up): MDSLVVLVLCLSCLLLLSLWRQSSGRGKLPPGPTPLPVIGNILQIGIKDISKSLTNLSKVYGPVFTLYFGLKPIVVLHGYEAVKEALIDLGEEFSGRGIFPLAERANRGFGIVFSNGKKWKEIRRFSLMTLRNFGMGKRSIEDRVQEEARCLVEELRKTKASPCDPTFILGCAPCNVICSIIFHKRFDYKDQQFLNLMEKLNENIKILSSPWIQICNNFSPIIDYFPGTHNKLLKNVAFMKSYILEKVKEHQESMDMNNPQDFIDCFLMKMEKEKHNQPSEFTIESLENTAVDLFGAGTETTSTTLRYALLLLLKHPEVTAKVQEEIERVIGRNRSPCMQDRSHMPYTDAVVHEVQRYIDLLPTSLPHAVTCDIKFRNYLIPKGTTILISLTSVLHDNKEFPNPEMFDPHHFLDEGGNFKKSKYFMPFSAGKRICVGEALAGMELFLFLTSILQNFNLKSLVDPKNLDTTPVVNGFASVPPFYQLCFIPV
CYP2C9 inh: inhibitors of human CYP2C9 | 96,000 compounds, 20% hits | inhibition, % at 5 µM | P11712 | CYP2C9 Supersomes, luciferin-H conversion, luminescence;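 active means blocking of liver enzyme CYP2C9 beyond about 50% at 5 µM, limit read from the data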
* = called active by the depositor; . = no result given. This is a sample that favours compounds with a hit; in the whole collection about 28% have one here.

SMILES	CYP2C19 inh	PLK1 kinase inh	Plk1 PBD FP	CYP2C19 act	CYP2C9 activ	CYP2C9 inh
Fc1ccc(OCCOCCNCC2CCCO2)cc1 (centres undefined)	.	-7.7	-24.7	.	.	.
CCCOc1ccc(/C=N/NC(=O)C2CCCN2S(=O)(=O)c2ccc(Cl)cc2)cc1 (centres undefined)	26.3	-12.9	-27.4	0.7	0.6	41.0
O=C(CCNS(=O)(=O)c1ccccc1F)NCc1ccc2c(c1)OCO2	70.0*	-10.9	-2.9	0.3	0.7	28.3
Cc1cc2cc(CNS(=O)(=O)c3ccccc3)ccc2n1C	100.1*	-16.2	32.7	0	0.3	74.3*
COc1cc(OC)c(NC(=O)CCNS(=O)(=O)c2cc(Br)cnc2N)cc1Cl	36.1	-8.4	21.3	0.6	0.1	94.4*
CCc1ccc2[nH]c(=O)c(CN(Cc3ccc(OC)cc3)Cc3nnnn3CCOC)cc2c1	54.6*	.	.	0.5	0.4	57.0*
CSc1nnc([C@H](C)NC(=O)OC(C)(C)C)o1	18.7	-16.9	-26.1	0.8	0.9	7.4
Cc1c(C(=O)NC(C)c2ccncc2)oc2ccccc12 (centres undefined)	82.4*	-14.6	28.5	0.2	0.2	83.1*
CC(C)CCNC(=O)C1CCN(c2nnc(-n3cccc3)s2)CC1	24.1	-10.2	26.2	0.8	0.6	39.1
Cc1ccc(C(=O)NC(=S)Nc2cc(C(F)(F)F)ccc2Cl)cc1	15.5	-6.2	-29.4	0.8	1.9	-91.5
Cc1cc2c(cc1C)N(CC(=O)N1CCCC1)C(=O)CC(c1ccccc1)=N2	35.0	-27.2	-3.8	0.7	0.3	68.5*
NC(=O)C(c1cccc(Cl)c1)c1ncc(C(F)(F)F)cc1Cl (centres undefined)	41.1	-11.2	21.1	0.6	1	3.1
COc1ccc(C)cc1NC(=O)C(CCS(C)(=O)=O)NC(C)=O (centres undefined)	-3.3	-8.3	5.5	1	1	0.5
COc1ccccc1C(=O)Nc1ncc2c(n1)CC(c1ccco1)CC2=O (centres undefined)	56.1*	-8.9	-11.0	0.4	0.7	28.6
COC(=O)c1c(-c2ccc(C)cc2)csc1NC(=O)Cc1ccc(OC)c(OC)c1	35.0	0.2	-22.0	0.7	0.3	72.1*
CC(=O)Nc1ccc(NC(=O)N2CCCCC2)cc1	3.0	-0.7	-39.7	1	0.9	8.8
CC(Oc1ccc(Cl)cc1Cl)C(=O)NCc1ccncc1 (centres undefined)	100.4*	-8.6	-23.0	0	0	97.9*
O=C(NC1CCCCC1)N1CCN(CCc2ccccc2)CC1	2.0	-4.1	-24.1	1	1	0.4
O=C(NCc1ccc2c(c1)OCO2)c1nn(-c2ccccc2)c(=O)c2ccccc12	87.1*	-2.6	-1.2	0.1	0.1	93.6*
CCN(CC)S(=O)(=O)c1ccc(NS(=O)(=O)c2ccc(C)c(C)c2)cc1	97.6*	-5.5	1.3	0	0	99.4*
CCOC(=O)c1[nH]c(CSc2nnc(-c3ccncc3)n2CCOC)c(C(=O)OCC)c1C	65.0*	-3.0	0.0	0.3	0.1	94.3*
Cc1ccc(OC(=O)c2ccc(S(=O)(=O)N(C)C)cc2)c(-n2nc3ccccc3n2)c1	15.9	-4.1	11.8	0.8	0.7	28.0
Cc1ccc(S(=O)(=O)N2CCCC(c3nc(-c4ccc(C)o4)no3)C2)cc1 (centres undefined)	90.5*	-17.1	-5.2	0.1	0.2	82.6*
O=C(NCc1ccccc1Cl)C1CCCN(S(=O)(=O)c2cnc[nH]2)C1 (centres undefined)	95.6*	1.3	-5.3	0	0.1	91.7*
NC(=O)CNC(=O)[C@@H]1CC2(CC(c3ccc(Cl)cc3)=NO2)CN1C(=O)c1ccc(Br)cc1 (some centres undefined)	4.2	-5.8	-22.3	1	0.9	9.8
SMILES	CYP2C19 inh	PLK1 kinase inh	Plk1 PBD FP	CYP2C19 act	CYP2C9 activ	CYP2C9 inh
CCOC(=O)CSc1nnc(-c2c[nH]c3ccccc23)n1CC	76.5*	67.7*	-15.7	0.2	0.9	9.3
CCN1c2ccccc2-c2nc3ccccc3n2C1c1ccncc1 (centres undefined)	97.7*	-14.5	4.3	0	0	99.9*
CC(C)Cn1c(C(C)C)nc([N+](=O)[O-])c1S(=O)(=O)c1ccc(F)cc1	66.4*	-15.8	13.6	0.3	0.9	13.1
Cc1nc2ccccn2c1/C(O)=C1\C(=O)C(=O)N(CCN2CCOCC2)C1c1cccs1 (centres undefined)	0.8	.	.	1	0.9	11.2
CCC(=O)N1CCc2cc(S(=O)(=O)NCCCN3CCN(Cc4ccccc4)CC3)ccc21	18.9	-4.5	9.3	0.8	0.7	25.4
Nc1ccc(S(=O)(=O)c2cccc(N)c2)cc1	15.1	-10.8	4.3	0.8	2.4*	-142.3
COC(=O)c1ccc(C(C(=O)NCc2ccccc2)N(Cc2cccs2)C(=O)c2cnccn2)cc1 (centres undefined)	7.3	-15.5	17.4	0.9	0.7	32.1
COc1cccc(Nc2nc3ccccc3nc2NS(=O)(=O)c2cccs2)c1	0.8	-8.9	-0.1	1	0.8	17.0
Cc1ccc(S(=O)(=O)Nn2c(C)ccc2C)cc1	63.8*	-14.9	-14.9	0.4	0.8	21.9
CC(=O)Nc1ccc(NCC(O)COc2ccccc2)cc1 (centres undefined)	55.5*	-5.2	10.6	0.4	0.7	33.8
Cc1csc(NC(=O)C2COc3ccccc3O2)n1 (centres undefined)	83.4*	-2.6	-13.2	0.2	0.5	48.1
COCCn1nnnc1C(c1cccs1)N1CCN(c2ccccc2)CC1 (centres undefined)	44.1	-14.6	12.0	0.6	0.5	50.8*
COC(=O)C(NC(=O)c1ccc(F)cc1)(Nc1nc(C)cs1)C(F)(F)F (centres undefined)	36.9	-9.2	-9.6	0.6	1	-3.7
O=C(NC1CCCCCC1)C1CCCN(S(=O)(=O)c2cccs2)C1 (centres undefined)	0.9	-10.2	-10.8	1	0.2	76.7*
COc1ccccc1Oc1ccc(S(=O)(=O)NCc2ccccn2)cc1	44.0	-8.1	-17.8	0.6	0.7	28.4
CCN(CC(=O)NCc1cccs1)c1ccc(S(=O)(=O)N2CCOCC2)cn1	-4.7	-0.3	-12.8	1	0.4	57.3*
COc1c(Cl)cc(C(=O)Nc2ccccc2C(=O)O)cc1Cl	4.9	-1.4	-13.4	1	0.3	72.8*
Cc1ccc(NC(=O)N2CCCC2C(=O)NCCc2ccccc2)cc1 (centres undefined)	26.4	-19.3	-27.2	0.7	0.9	14.4
COc1cc(/C=N/NC(=O)C(C)n2nnc3ccccc32)ccc1O (centres undefined)	36.3	-21.2	11.5	0.6	0.6	36.4
CCCS(=O)(=O)N1CCC(C(=O)NCc2ccccc2Cl)CC1	-2.3	-1.8	6.1	1	1.6	-60.2
Cc1cccc(-n2nc(C)cc2N)c1	-6.5	-5.6	-19.4	1.1	1.1	-12.7
